As usually defined, the inhibition is the change of the read-out against control, counted positive when it falls.

The whole screen tested about 370,000 compounds, of which about 3,100 (0.84%) were called active. This is one part of a sample in which actives are shown more often than they occur. Unmarked numbers belong to inactive results.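 How the source made its calls: active means inhibition above the mean of compounds lying between control limits plus 3 SD, set per campaign (cut at about 8.5% in these data); inactive means the rest.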

Disintegrin and metalloproteinase domain-containing protein 17 (Homo sapiens), sequence (P78536 215-824 limits assumed): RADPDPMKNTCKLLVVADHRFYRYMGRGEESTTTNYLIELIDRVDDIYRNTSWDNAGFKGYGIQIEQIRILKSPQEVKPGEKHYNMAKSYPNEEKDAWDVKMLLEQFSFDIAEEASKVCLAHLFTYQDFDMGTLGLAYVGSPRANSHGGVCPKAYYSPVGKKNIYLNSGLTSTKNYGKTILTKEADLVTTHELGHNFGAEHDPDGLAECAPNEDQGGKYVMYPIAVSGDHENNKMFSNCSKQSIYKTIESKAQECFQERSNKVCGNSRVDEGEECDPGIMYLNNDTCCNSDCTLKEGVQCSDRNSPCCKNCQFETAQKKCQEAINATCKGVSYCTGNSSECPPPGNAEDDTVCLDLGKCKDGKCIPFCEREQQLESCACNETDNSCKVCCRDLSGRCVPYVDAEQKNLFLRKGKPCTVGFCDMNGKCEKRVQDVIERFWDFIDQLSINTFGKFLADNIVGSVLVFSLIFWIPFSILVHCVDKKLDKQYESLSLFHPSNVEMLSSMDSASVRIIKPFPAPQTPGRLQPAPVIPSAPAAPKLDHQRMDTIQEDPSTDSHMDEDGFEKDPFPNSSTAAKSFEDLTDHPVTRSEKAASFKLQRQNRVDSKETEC

The experiment addresses Disintegrin and metalloproteinase domain-containing protein 17 (Homo sapiens) (UniProt P78536). Briefly: inhibition of ADAM17 peptide cleavage – biochemical, QFRET, primary screen (AID 720648).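 Further: 0% = DMSO-only wells as the low control.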 The note with it: recombinant ADAM17, EDANS/DABCYL FRET peptide cleavage; at 6.95 µM; active compounds read high.
As to `COc1cccc(Cn2cc(COC(=O)Nc3ccc(F)cc3)nn2)c1`, the inhibition was -1.05%.

Turning to `CN(C)S(=O)(=O)c1cccc(NC(=O)COC(=O)c2cc(=O)[nH]c(=O)[nH]2)c1`, the inhibition is 0.24%.

Turning to `COc1ccc(C(=O)Nc2ccc3nc(N4CCCCC4)cc(C)c3c2)cc1OC`, the inhibition is -7.57%.

On to `CCOc1ccc(OCC)c(-c2c(=O)n(OCc3ccc(Cl)cc3)c3ccccc3[n+]2[O-])c1`, for which the inhibition was 9.36% (active).

Consider `Clc1ccc(-n2c(SC/C=C/c3ccccc3)nnc2-c2ccco2)cc1`, for which the inhibition is 8.36%.

For the molecule `O=C(CN1CCN(c2nc(-c3ccccc3)cs2)CC1)NCc1ccc2c(c1)OCO2`, the inhibition was 11.7% (active).

Regarding `CCN(CC)C(=O)CC[C@H]1CC[C@]2(CCCN(Cc3ccc(Cl)cc3)C2)O1`, the inhibition is 1.61%.

As to `CN1C[C@]2(C=C3CCCCC3n3c(=O)n(-c4ccccc4)c(=O)n32)N=C1NC(=O)c1ccccc1` (stereo not given in full), the inhibition was -0.93%.

As to `O=C(NCc1cccs1)C1CCN(S(=O)(=O)c2ccccc2[N+](=O)[O-])CC1`, the inhibition was 1.09%.

Take `COP(=O)(O)CNC(=O)OCc1ccccc1`: the inhibition was 1.95%.

In the case of `COc1ccccc1C(=O)NC1CCCCN(C(C)C)C1=O` (stereo not given), the inhibition was -7.08%.

As to `O=C(CSc1nnc(-c2ccccn2)n1-c1ccc(Cl)cc1)Nc1ccccc1-c1ccccc1`, the inhibition was 5.21%.

`c1coc(CCNc2ncnc3ccc(-c4ccc5c(c4)OCO5)cc23)c1`: the inhibition is -61.9%.

As for `O=C(COc1ccc(Cl)cc1)N1CCN(c2cccc(C(F)(F)F)c2)CC1`, the inhibition is 13.9% (active).

As for `COc1ccc(F)cc1S(=O)(=O)N1CCCCC1`, the inhibition is -4.65%.

Consider `COc1ccc(-c2cc(-c3nnc(SCc4ccc([N+](=O)[O-])cc4)n3N)[nH]n2)cc1`, for which the inhibition was -2.61%.

`COc1ccc(C(N)c2csc(NC(=O)Nc3cccc(C(F)(F)F)c3)n2)cc1` (stereo not given): the inhibition was 13.7% (active).

Consider `COc1ccc(NS(=O)(=O)c2ccc(O)c(C(=O)OCC(=O)NC3CCCCC3)c2)cc1`, for which the inhibition was -2.64%.

Regarding `CC(c1ccc(N)cc1)c1cn(C)c2ccccc12` (stereo not given), the inhibition was 1.58%.

`COc1cc(C2C(C(=O)c3ccco3)=C(O)C(=O)N2c2cc(C)on2)ccc1OCc1ccccc1` (stereo not given): the inhibition was -1.07%.

For the molecule `O=C(Nc1ccc(Br)cc1)OCCN1C(=O)CCC12CCC(c1ccccc1)CC2` (stereo not given), the inhibition was -0.94%.

For the molecule `COc1ccc(C(=O)NN2C(=O)C3C(c4ccccc4)C=CC(c4ccccc4)C3C2=O)cc1` (stereo not given), the inhibition is 13.9% (active).

Turning to `O=C1CCC(C(=O)OCC(=O)Nc2ccc(OC(F)F)cc2)=NN1`, the inhibition is 5.95%.

As for `COC(=O)c1ccccc1Sc1c(/C=N/OCc2ccc(Cl)cc2)c(C(F)(F)F)nn1C`, the inhibition was -4.94%.

As to `C[C@H]1[C@H](NC(=O)c2cccc(N(C)C)c2)CC[C@@]23CCCN2C(=O)CCC[C@@H]13`, the inhibition was -31.1%.

For the molecule `COC(=O)[C@]1(C#N)CC(=O)N(CC2CCCCC2)[C@@H]1c1ccccc1`, the inhibition was 4.54%.

Take `C=CC(COCc1ccccc1)N(CC(=O)OC)S(=O)(=O)c1cc(Br)ccc1OC` (stereo not given): the inhibition was 9.3% (active).

`Cc1ccc(-n2c(SCC(=O)Nc3cccc4ccccc34)nnc2-c2ccccn2)cc1`: the inhibition is 0.17%.

Consider `O=S(=O)(Nc1ccc(Oc2ncccn2)c(Cl)c1)c1ccc(F)cc1`, for which the inhibition was -3.11%.

Turning to `C[C@H]1CN([C@@H](C)CO)C(=O)c2cc(-c3cccc(F)c3)cnc2O[C@@H]1CN(C)S(C)(=O)=O`, the inhibition is 1.1%.

With `C=C(C)C#CC(Cc1ccccc1)N(CC1CC1)/C(N)=N/C(=O)OCc1ccccc1` (stereo not given), the inhibition was -26.4%.

On to `CN(C)c1ccc(NC(=S)N(CCc2ccccc2)C2CC(=O)N(c3c(Cl)cccc3Cl)C2=O)cc1` (stereo not given), for which the inhibition was 2.09%.

Turning to `Cc1ccc(C)c(NC(=O)CCS(=O)(=O)c2ccccc2)c1`, the inhibition is -3.15%.

As for `Cc1cc(C)c(C#N)c(SCc2ccc3c(c2)OCO3)n1`, the inhibition was -0.68%.

Take `O=C1[C@H]2[C@@H](c3ccc(F)cc3)N3C(=O)N(c4ccc(C(F)(F)F)cc4)C(=O)[C@@]3(Cc3ccccc3)[C@H]2C(=O)N1C1CCCCC1`: the inhibition was 1.1%.

Turning to `NC(c1csc(NC(=O)Nc2cccc(C(F)(F)F)c2)n1)C1CCCCC1` (stereo not given), the inhibition was 3.01%.

`COc1ccc(-c2cnc3c(c2)C(=O)N([C@H](C)CO)C[C@@H](C)[C@H](CN(C)Cc2ccccc2)O3)cc1`: the inhibition is 2.22%.

With `Cc1cccc(N2C(=O)N3[C@H](c4ccc(F)cc4)[C@@H]4C(=O)N(C5CCCCC5)C(=O)[C@@H]4[C@]3(Cc3ccccc3)C2=O)c1`, the inhibition was 1.18%.

Turning to `CCCn1nc(C(=O)NNC(=O)CCOc2ccccc2OCC)c2ccccc2c1=O`, the inhibition is -0.01%.

With `O=C1CC(c2ccc3c(c2)OCO3)N=C2N(CC3CC3)C/C(=C/c3ccccc3)N12` (stereo not given), the inhibition was -2.87%.

In the case of `COC(=O)[C@]12C[C@H](CC(=O)N3CCOCC3)C(=O)N(Cc3ccc(Cl)cc3Cl)C1=C[C@H](COCc1ccccc1)O[C@@H]2C`, the inhibition was 0.56%.

Regarding `COc1ccc2c(c1)CN1CN(CCc3ccccc3)S(=O)(=O)CC21` (stereo not given), the inhibition is -6.46%.

With `CCCn1nc(C(=O)NNC(=O)CSCC(=O)Nc2cc(C)on2)c2ccccc2c1=O`, the inhibition is 11.3% (active).

With `COC(=O)c1cccc(Cn2ccc3ccc(-c4ccc5ccn(C(=O)c6ccccc6C)c5c4)cc32)c1`, the inhibition is -5.84%.

In the case of `CCn1c(Cc2cccs2)nnc1SCC(=O)c1ccc(C)cc1`, the inhibition was 9.16% (active).

For the molecule `CC1Cc2ccccc2N1C(=O)CSc1nc2ccccc2o1` (stereo not given), the inhibition was 2.14%.

For the molecule `COc1cccc(CNc2nc(C(F)(F)F)nc3ccccc23)c1`, the inhibition was 10.3% (active).

With `Cc1nc2ccc(C(=O)N3CCN(C(=O)C(C)(C)C)CC3)cc2n1C1CCCC1`, the inhibition was 3.54%.

Regarding `COc1ccc(S(=O)(=O)N2CCCCC2)cc1Br`, the inhibition is 9.21% (active).

Consider `C[C@@H](NC(=O)c1nc[nH]c1C(=O)N1CCN(C(=O)OC(C)(C)C)CC1)c1ccccc1`, for which the inhibition is -5.12%.

Values taken from PubChem BioAssay AID720648 (The Scripps Research Institute Molecular Screening Center, 2013).
